# Assay results taken from ChEMBL document CHEMBL5606458, “ASAP - ZIKV NS2B-NS3 protease fluorescence single point” (2024).
# The whole screen tested about 2,700 compounds, of which about 160 (5.9%) showed an effect of 50% or more. For the sample, strong results were picked, then their nearest neighbours and some compounds at random.
# Biological target: Nonstructural protein 3 (Zika virus) (UniProt A0A024AXB9)
# Sequence (A0A024AXB9 as listed by the source): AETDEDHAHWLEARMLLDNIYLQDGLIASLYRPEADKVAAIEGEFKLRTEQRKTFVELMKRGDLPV
smiles,measurement,setting,value
COc1cnccc1NC(=O)c1cccn(CC(C)C)c1=O,inhibition,"PRVABC59, Concentration 49.5 uM, Number of replicates 2.0, Standard deviation 2.517858799186995 %",14.1%
same,inhibition,"PRVABC59, Concentration 99.01 uM, Number of replicates 2.0, Standard deviation 2.0130939800794283 %",24.9%
same,inhibition,"PRVABC59, Concentration 198.0 uM, Number of replicates 2.0, Standard deviation 1.1565850502914639 %",38%
O=C1NCc2ccccc2C12CCN(C1CS(=O)(=O)C1)CC2,inhibition,"PRVABC59, Concentration 49.5 uM, Number of replicates 2.0, Standard deviation 2.478163590707131 %",-2.5%
same,inhibition,"PRVABC59, Concentration 99.01 uM, Number of replicates 2.0, Standard deviation 1.6189007436906162 %",-1.76%
same,inhibition,"PRVABC59, Concentration 198.0 uM, Number of replicates 2.0, Standard deviation 2.7604333789428463 %",-2.06%
N#C[C@H](c1c[nH]c2ccccc12)N1CCCCC1,inhibition,"PRVABC59, Concentration 49.5 uM, Number of replicates 2.0, Standard deviation 0.9976655532404076 %",2.57%
same,inhibition,"PRVABC59, Concentration 99.01 uM, Number of replicates 2.0, Standard deviation 2.0662033924754 %",3.53%
same,inhibition,"PRVABC59, Concentration 198.0 uM, Number of replicates 2.0, Standard deviation 2.2933585318984724 %",2.01%
CN(C)Cc1cccc(C(=O)Nc2cc(Cl)cc(C(=O)NC(C)(C)CO)c2)c1,inhibition,"PRVABC59, Concentration 49.5 uM, Number of replicates 2.0, Standard deviation 1.8243044214328226 %",6.06%
same,inhibition,"PRVABC59, Concentration 99.01 uM, Number of replicates 2.0, Standard deviation 1.3712089412013073 %",12.5%
same,inhibition,"PRVABC59, Concentration 198.0 uM, Number of replicates 2.0, Standard deviation 2.8457565601547175 %",22%
CN(C)Cc1ccc(C(=O)Nc2cc(Cl)cc(C(=O)NC(C)(C)CO)c2)[nH]1,inhibition,"PRVABC59, Concentration 49.5 uM, Number of replicates 2.0, Standard deviation 0.7294034755731748 %",25.7%
same,inhibition,"PRVABC59, Concentration 99.01 uM, Number of replicates 2.0, Standard deviation 0.13537432871783928 %",38.6%
same,inhibition,"PRVABC59, Concentration 198.0 uM, Number of replicates 2.0, Standard deviation 2.37813693875156 %",53.1%
CC(C)(CO)NC(=O)c1cc(Cl)cc(NC(=O)c2cc(Cl)ccc2O)c1,inhibition,"PRVABC59, Concentration 49.5 uM, Number of replicates 2.0, Standard deviation 2.1093755895168673 %",7.55%
same,inhibition,"PRVABC59, Concentration 99.01 uM, Number of replicates 2.0, Standard deviation 4.458409623609473 %",13.5%
same,inhibition,"PRVABC59, Concentration 198.0 uM, Number of replicates 2.0, Standard deviation 1.5634862358558868 %",19.6%
O=C(Nc1ccc2c(c1)B(O)OC2)c1cccc(OCc2c(Cl)cccc2Cl)c1,inhibition,"PRVABC59, Concentration 49.5 uM, Number of replicates 2.0, Standard deviation 1.6182218422548027 %",13.7%
same,inhibition,"PRVABC59, Concentration 99.01 uM, Number of replicates 2.0, Standard deviation 3.3767515547267357 %",18.1%
same,inhibition,"PRVABC59, Concentration 198.0 uM, Number of replicates 2.0, Standard deviation 1.8193304189589607 %",26.3%
O=C(c1cc(Cl)ccc1NS(=O)(=O)c1ccc(Oc2ccccc2Cl)cc1)N1CCCC1,inhibition,"PRVABC59, Concentration 49.5 uM, Number of replicates 2.0, Standard deviation 2.8745469037851152 %",9.57%
same,inhibition,"PRVABC59, Concentration 99.01 uM, Number of replicates 2.0, Standard deviation 3.402955430557717 %",14.4%
same,inhibition,"PRVABC59, Concentration 198.0 uM, Number of replicates 2.0, Standard deviation 3.9207965622968795 %",20%
O=C(NC[C@H]1CCCO1)c1cc(Cl)ccc1NS(=O)(=O)c1ccc(Oc2ccccc2Cl)cc1,inhibition,"PRVABC59, Concentration 49.5 uM, Number of replicates 2.0, Standard deviation 0.526737151348054 %",37%
same,inhibition,"PRVABC59, Concentration 99.01 uM, Number of replicates 2.0, Standard deviation 0.29372509619508946 %",35.9%
same,inhibition,"PRVABC59, Concentration 198.0 uM, Number of replicates 2.0, Standard deviation 0.7843616173322282 %",19.9%
O=C(NC[C@H]1CCOC1)c1cc(Cl)ccc1NS(=O)(=O)c1ccc(Oc2ccccc2Cl)cc1,inhibition,"PRVABC59, Concentration 49.5 uM, Number of replicates 2.0, Standard deviation 4.1620208465884945 %",16.4%
same,inhibition,"PRVABC59, Concentration 99.01 uM, Number of replicates 2.0, Standard deviation 1.5720504754733005 %",31.6%
same,inhibition,"PRVABC59, Concentration 198.0 uM, Number of replicates 2.0, Standard deviation 3.020626194849933 %",23.3%
O=C(c1cc(Cl)ccc1NS(=O)(=O)c1ccc(Oc2ccccc2Cl)cc1)N1CC[C@H](CO)C1,inhibition,"PRVABC59, Concentration 49.5 uM, Number of replicates 2.0, Standard deviation 0.6366783858004793 %",4.61%
same,inhibition,"PRVABC59, Concentration 99.01 uM, Number of replicates 2.0, Standard deviation 1.3685297503351668 %",11.5%
same,inhibition,"PRVABC59, Concentration 198.0 uM, Number of replicates 2.0, Standard deviation 0.3954655654516591 %",72.9%
CC[C@H]1CCN(C(=O)c2cc(Cl)ccc2NS(=O)(=O)c2ccc(Oc3ccccc3Cl)cc2)C1,inhibition,"PRVABC59, Concentration 49.5 uM, Number of replicates 2.0, Standard deviation 0.8056939918249262 %",9.4%
same,inhibition,"PRVABC59, Concentration 99.01 uM, Number of replicates 2.0, Standard deviation 0.9468131045821944 %",15.3%
same,inhibition,"PRVABC59, Concentration 198.0 uM, Number of replicates 2.0, Standard deviation 0.6022197968075486 %",23.5%
C[C@@H](NC(=O)c1cc(Cl)ccc1NS(=O)(=O)c1ccc(Oc2ccccc2Cl)cc1)[C@H]1CCCO1,inhibition,"PRVABC59, Concentration 49.5 uM, Number of replicates 2.0, Standard deviation 0.31998022259385983 %",30.9%
same,inhibition,"PRVABC59, Concentration 99.01 uM, Number of replicates 2.0, Standard deviation 0.2133183501303701 %",35.1%
same,inhibition,"PRVABC59, Concentration 198.0 uM, Number of replicates 2.0, Standard deviation 0.1263515313886271 %",23.8%
O=C(c1cc(Cl)ccc1NS(=O)(=O)c1ccc(Oc2ccccc2Cl)cc1)N1CCC[C@@H]1CO,inhibition,"PRVABC59, Concentration 49.5 uM, Number of replicates 2.0, Standard deviation 0.644882859919004 %",6.57%
same,inhibition,"PRVABC59, Concentration 99.01 uM, Number of replicates 2.0, Standard deviation 0.07876403049715877 %",37.2%
same,inhibition,"PRVABC59, Concentration 198.0 uM, Number of replicates 2.0, Standard deviation 0.031176529605690447 %",69.4%
O=C(c1cc(Cl)ccc1NS(=O)(=O)c1ccc(Oc2ccccc2Cl)cc1)N1CCC[C@H](O)C1,inhibition,"PRVABC59, Concentration 49.5 uM, Number of replicates 2.0, Standard deviation 2.1414055085112063 %",8.55%
same,inhibition,"PRVABC59, Concentration 99.01 uM, Number of replicates 2.0, Standard deviation 0.8713297847731235 %",39.7%
same,inhibition,"PRVABC59, Concentration 198.0 uM, Number of replicates 2.0, Standard deviation 0.024611062132057417 %",79.8%
C[C@H]1COCCN1C(=O)c1cc(Cl)ccc1NS(=O)(=O)c1ccc(Oc2ccccc2Cl)cc1,inhibition,"PRVABC59, Concentration 49.5 uM, Number of replicates 2.0, Standard deviation 0.03588483834653944 %",17%
same,inhibition,"PRVABC59, Concentration 99.01 uM, Number of replicates 2.0, Standard deviation 0.6631068200403265 %",40.8%
same,inhibition,"PRVABC59, Concentration 198.0 uM, Number of replicates 2.0, Standard deviation 0.09361590556282165 %",58.7%
Cc1cnccc1NC(=O)c1cccn(CC2CCNCC2)c1=O,inhibition,"PRVABC59, Concentration 49.5 uM, Number of replicates 2.0, Standard deviation 3.2606712103202136 %",0.531%
same,inhibition,"PRVABC59, Concentration 99.01 uM, Number of replicates 2.0, Standard deviation 2.3019517896210857 %",3.91%
same,inhibition,"PRVABC59, Concentration 198.0 uM, Number of replicates 2.0, Standard deviation 2.0430462280295743 %",7.25%
c1ccc2c([C@H]3CCN(CC[C@H]4CCCOC4)C3)c[nH]c2c1,inhibition,"PRVABC59, Concentration 49.5 uM, Number of replicates 2.0, Standard deviation 1.010318627219257 %",5.96%
same,inhibition,"PRVABC59, Concentration 99.01 uM, Number of replicates 2.0, Standard deviation 2.5976606536818863 %",9.61%
same,inhibition,"PRVABC59, Concentration 198.0 uM, Number of replicates 2.0, Standard deviation 2.1960692966802595 %",20.4%
